High-throughput results deposited in PubChem BioAssay by several laboratories.
Peg3 prom inh: reduces Peg3 promoter-driven luciferase expression in HeLa. HeLa PEG-Prom luciferase reporter, luminescence, overnight. inhibition, % at 20 µM. 360,000 tested, 1.7% active. AID 588405;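 active = inhibition of at least 50% at 20 µM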
KKLEB tox: CF airway cell cytotoxicity counter-screen | KKLEB CF airway cells viability, ATPlite luminescence, overnight; active compounds read low; cells stimulated with P. aeruginosa culture filtrate | activity change (cytotoxicity), % at 5 µM | 360,000 tested, 0.36% active | AID 602141;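 active = corrected activity change at or below -50% at 5 µM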
EBV LMP1 NFkB: inhibitors of Epstein-Barr LMP1-induced NF-kappaB reporter; LMP1-induced NF-kappaB luciferase reporter cells, luminescence; inhibition, % at 12.5 µM; 350,000 tested, 0.69% active; in the data active = inhibition above about 41%; inconclusive = no clear call, values can overlap the other calls;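 note: 0% = neutral control wells and 100% = reference inhibitor control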
CF NFkB inh: inhibitors of cystic fibrosis induced NF-kB. KKLEB NF-kB-GFP reporter, PAF-induced, GFP fluorescence overnight. inhibition, % at 5 µM. AID 588850. 360,000 tested, 0.86% active;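 active = at least 50% inhibition at 5 µM, scaled per plate between neutral and stimulator controls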;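 note: PAF is a Pseudomonas aeruginosa culture filtrate used as stimulus; plate controls were PAF-stimulated DMSO wells for no effect and unstimulated DMSO wells for full effect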
TRPM1 prom inh: inhibitors of MITF-driven TRPM1 promoter in melanoma cells; inhibition, % at 12.5 µM; SK-MEL-5 TRPM1 promoter luciferase, 24 h; 330,000 tested, 0.83% active;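 active = mean inhibition across replicates of 60% or more, whatever share of single replicates reaches that level; inconclusive = some that reach 60%, reason not given; inactive = mean inhibition across replicates below 60%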
HIF-2a inh: HIF-2a inhibition; 360,000 tested, 0.72% active; inhibition, % at 18.8 µM; 786-0 RCC cells HIF-2a reporter, luciferase luminescence, overnight;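 active = inhibition of the luminescence signal of 40% or more relative to plate controls, in a single-dose primary screen at 18.75 µM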
* marks the source's active call; other numbers are inactive results; ! = a repeat was not active. Shown are actives, neighbours in structure and some others; about 3% of the full set was active somewhere.

COC(=O)Nc1sc2c(c1C(=O)NCc1ccco1)CCCC2 was read as Peg3 prom inh 3, KKLEB tox -6, EBV LMP1 NFkB 56*, CF NFkB inh -10, TRPM1 prom inh -5 and HIF-2a inh -8.
`CC[n+]1c(C=C2C=C(C)OC(C)=C2)sc2ccccc21` gave Peg3 prom inh 28, KKLEB tox -5, EBV LMP1 NFkB 14, CF NFkB inh -22, TRPM1 prom inh 74* and HIF-2a inh 2.
CC(=O)OC1CCC2C3CCC4OC(=O)CCC4C3CCC12C (stereo not drawn) was read as Peg3 prom inh 4, KKLEB tox 12, EBV LMP1 NFkB 3, CF NFkB inh -23, TRPM1 prom inh -8 and HIF-2a inh -10.
`C=CCn1c(C)c(C(C)=O)c(N2CCN(C(c3ccccc3)c3ccccc3)CC2)nc1=S` gave Peg3 prom inh 20, KKLEB tox -16, EBV LMP1 NFkB 55*, CF NFkB inh 13, TRPM1 prom inh 2 and HIF-2a inh 10.
Screening CCn1cc(CN2CCCC(C(=O)Nc3cccc(-c4cc5ccccc5[nH]4)c3)C2)c(C)n1 (stereo not drawn) returned Peg3 prom inh -1, KKLEB tox -10, EBV LMP1 NFkB 2, CF NFkB inh -3, TRPM1 prom inh 4 and HIF-2a inh 13.
Screening Cc1cn([C@H]2C[C@H](O)[C@@H](CNC(=O)[C@@H]3CCCN3Cc3ccccc3)O2)c(=O)[nH]c1=O returned Peg3 prom inh -7, KKLEB tox 5, EBV LMP1 NFkB 6, CF NFkB inh -3 and HIF-2a inh 9.
For O=C(/C=C/c1ccc(Cl)cc1)c1ccc([N+](=O)[O-])o1 the results were Peg3 prom inh 107*, KKLEB tox -48, EBV LMP1 NFkB 2, CF NFkB inh 96*, TRPM1 prom inh 98* and HIF-2a inh 49*.
CCCCCC(=O)N1CCN(c2ccc(C(C)=O)cc2F)CC1 was read as Peg3 prom inh -9, KKLEB tox 7, EBV LMP1 NFkB 77*, CF NFkB inh -8, TRPM1 prom inh 6 and HIF-2a inh -13.
For O=C1N(c2ccccc2C(F)(F)F)O[C@@]1(c1ccccc1)C1CCCC1 the results were Peg3 prom inh 70*, KKLEB tox -2, EBV LMP1 NFkB 0, CF NFkB inh 29, TRPM1 prom inh 4 and HIF-2a inh 22.
c1ccc(CN2CCN(c3ncnc4c3[nH]c3ccccc34)CC2)cc1 was read as Peg3 prom inh 56*, KKLEB tox -1, EBV LMP1 NFkB 53*, CF NFkB inh -2, TRPM1 prom inh 49 and HIF-2a inh 24.
`CC(=O)c1c(NCc2ccccc2)nc(=O)n(-c2ccccc2)c1C` gave Peg3 prom inh -99, KKLEB tox 8, EBV LMP1 NFkB -1, CF NFkB inh -3, TRPM1 prom inh -52 and HIF-2a inh -90.
For O=C(Oc1c(CN2CCOCC2)cc(Cl)c2cccnc12)c1ccc(F)cc1 the results were Peg3 prom inh 40, KKLEB tox 12, EBV LMP1 NFkB 58*, CF NFkB inh 3, TRPM1 prom inh 64* and HIF-2a inh 28.
For COc1ccc(CN(C)C(=O)CCl)cc1 the results were Peg3 prom inh 12, KKLEB tox -11, EBV LMP1 NFkB -5, CF NFkB inh 3, TRPM1 prom inh 11 and HIF-2a inh 1.
For CC1=C(C(=O)N2CCCCCC2)CC(CC(=O)NC2CC2)C(=O)N1Cc1ccccc1 (stereo not drawn) the results were Peg3 prom inh -7, KKLEB tox 2, CF NFkB inh -24 and HIF-2a inh 4.
CN(C)CCN(Cc1ccc(Cl)cc1)c1ccccn1 was read as Peg3 prom inh -34, KKLEB tox 39, EBV LMP1 NFkB 52*, CF NFkB inh -8, TRPM1 prom inh -1 and HIF-2a inh 5.
For N#Cc1c(N)nc(SCC(=O)NC2CCCCC2)c(C#N)c1-c1ccc(Cl)cc1 the results were Peg3 prom inh 74*, KKLEB tox 6, EBV LMP1 NFkB 0, CF NFkB inh -2, TRPM1 prom inh -2 and HIF-2a inh -4.
Screening OC(CNCC(c1ccc(Cl)cc1Cl)c1c[nH]c2ccccc12)c1ccccc1 (stereo not drawn) returned Peg3 prom inh 110*, KKLEB tox -17, EBV LMP1 NFkB -37, CF NFkB inh 19, TRPM1 prom inh 100* and HIF-2a inh 17.
O=C1OC2(c3ccccc31)c1ccccc1-c1ccccc12 was read as Peg3 prom inh 32, KKLEB tox -14, EBV LMP1 NFkB -4, CF NFkB inh 17, TRPM1 prom inh 9 and HIF-2a inh 4.
Screening COc1ccc(NC(=O)/C(Cl)=C(/Cl)S(=O)Cc2ccccc2Cl)cn1 (stereo not drawn) returned EBV LMP1 NFkB 89* and TRPM1 prom inh 98*.
For Cc1ccc(OCC(O)Cn2c(=N)n(Cc3ccccc3)c3ccccc32)cc1 (stereo not drawn) the results were Peg3 prom inh 108*, KKLEB tox -21, EBV LMP1 NFkB -3, CF NFkB inh 7, TRPM1 prom inh 39 and HIF-2a inh -1.
O=C1/C(=C/c2ccccc2)CN(C(=O)CCN2CCOCC2)C/C1=C\c1ccccc1 was read as Peg3 prom inh 96*, KKLEB tox 9, EBV LMP1 NFkB -35, CF NFkB inh 90*, TRPM1 prom inh 101* and HIF-2a inh 85*.
Screening O=C(Nc1nnc([C@@H]2C[C@H](O)[C@@H](CO)O2)s1)Nc1ccccc1F returned Peg3 prom inh -91, KKLEB tox 12, CF NFkB inh 13 and HIF-2a inh -118.
Screening CCSc1nnc(NC(=O)C(C)C)s1 returned Peg3 prom inh -30, KKLEB tox 8, EBV LMP1 NFkB -1, CF NFkB inh 8, TRPM1 prom inh 7 and HIF-2a inh -38.
CN(C)CCCN1c2ccccc2Sc2ccc(Cl)cc21 was read as Peg3 prom inh 75*!, KKLEB tox -16, EBV LMP1 NFkB 49*!, CF NFkB inh -1, TRPM1 prom inh -16 and HIF-2a inh -1.
COc1ccc(CNC(=O)N2[C@H]3CC[C@@H]2C=C(c2ccc(F)cc2OCc2ccccc2)C3)cc1OC was read as Peg3 prom inh 40, KKLEB tox -13, EBV LMP1 NFkB inconclusive, CF NFkB inh 3 and HIF-2a inh -5.
`CCOC(=O)COc1ccc2nsnc2c1` gave Peg3 prom inh -2, KKLEB tox 9, EBV LMP1 NFkB 0, CF NFkB inh -3, TRPM1 prom inh -4 and HIF-2a inh 16.
`COC(=O)C1=C(C)N(Cc2ccco2)C(=O)/C1=C\c1ccc([N+](=O)[O-])cc1` gave Peg3 prom inh 94*, KKLEB tox -6, EBV LMP1 NFkB -3, CF NFkB inh -23, TRPM1 prom inh 9 and HIF-2a inh 22.
